Assay outcomes (PubChem)
A selection: hits, their analogues and other compounds. The true share with any hit is near 1.1%.
VLA-4 inh: inhibition in a human VLA-4 binding assay; P13612; AID 2557; VLA-4 expressing cells, ligand binding flow cytometry; inhibition, % (about 7 µM as worked out from the volumes in the protocol); 330,000 compounds, 0.2% hits; in the data active = inhibition above about 50%
MEP2-GFP yeast: alters MEP2-GFP fluorescence in TOR pathway yeast screen; 330,000 compounds, 0.51% hits; GFP response vs DMSO, % at 10 µM; S. cerevisiae MEP2-GFP strain, flow cytometry GFP, 3 h; 100% = DMSO control level; AID 2016;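 active = GFP response versus DMSO above a set limit, roughly screen mean plus 3 SD, cut at about 180% in these data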;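 also: median GFP fluorescence of the barcode-gated MEP2-GFP cells per well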
CIT2 TOR yeast: alters CIT2-GFP fluorescence in TOR pathway yeast screen; 320,000 compounds, 0.065% hits; S. cerevisiae CIT2-GFP strain, flow cytometry, 3 h; 100 means same as DMSO wells; GFP response vs DMSO, % at 10 µM;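 active = GFP response relative to DMSO above a set limit, near the screen mean plus 3 SD, cut at about 150% in these data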;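 also: ratio of well median GFP fluorescence to mean of DMSO wells on the plate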
AGP1 TOR yeast: alters AGP1-GFP fluorescence in TOR pathway yeast screen | S. cerevisiae AGP1-GFP multiplex flow cytometry, 3 h; GFP as percent of DMSO wells | GFP response vs DMSO, % at 10 µM | 320,000 compounds, 0.02% hits;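 active = GFP response relative to DMSO above a set limit, near screen average plus 3 SD, cut at about 150% in these data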;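 also: median GFP channel fluorescence of the gated AGP1 strain per well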
LAP4-GFP MLPCN: alters LAP4-GFP fluorescence in TOR pathway yeast screen; 320,000 compounds, 0.34% hits; GFP response vs DMSO, % at 10 µM; AID 2023; S. cerevisiae LAP4-GFP multiplex, flow cytometry GFP, 3 h; median GFP as percent of DMSO wells;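 active = GFP response vs DMSO above a set limit, about the screen mean plus 3 SD, cut at about 150% in these data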
RPL19A-GFP yeast: yeast TOR pathway RPL19A-GFP modulation; S. cerevisiae RPL19A-GFP strain, flow cytometry, 3 h; active compounds read low; percent response vs DMSO, % at 10 µM; 330,000 compounds, 0.3% hits;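 active = percent response vs DMSO below 50%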;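 also: median channel GFP fluorescence of the barcoded RPL19A-GFP strain; lower means less RPL19A-GFP as with rapamycin TOR inhibition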
LAP4-GFP pick2: second confirmation of modulators of TOR reporter LAP4-GFP in yeast. shares compounds with LAP4-GFP MLPCN. S. cerevisiae LAP4-GFP strain, flow cytometry GFP, 3 h. GFP response vs DMSO, % at 10 µM. 590 compounds, 20% hits;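 active = GFP signal as percent of the solvent control above about 150%, meaning raised reporter expression, limit read from the data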
MEP2-GFP pick2: second confirmation of modulators of TOR reporter MEP2-GFP in yeast; shares compounds with LAP4-GFP MLPCN; S. cerevisiae MEP2-GFP strain, flow cytometry GFP, 3 h; GFP response vs DMSO, % at 10 µM; 590 compounds, 10% hits;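 active = GFP signal above 150% of the solvent control wells, that is a rise of more than half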;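 also: median channel GFP fluorescence of all gated yeast cells per well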
RPL19A-GFP pick2: second confirmation of modulators of TOR reporter RPL19A-GFP in yeast. shares compounds with LAP4-GFP MLPCN. S. cerevisiae RPL19A-GFP strain, flow cytometry GFP, 3 h; active compounds read low; 100% means same as DMSO wells. GFP response vs DMSO, % at 10 µM. 590 compounds, 3% hits;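 active = under 65% GFP response relative to DMSO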;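 also: median GFP channel fluorescence per well over the all cells gate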
CIT2-GFP pick2: second confirmation of modulators of TOR reporter CIT2-GFP in yeast | shares compounds with LAP4-GFP MLPCN | S. cerevisiae CIT2-GFP strain, flow cytometry GFP, 3 h; DMSO control wells read 100% | GFP response vs DMSO, % at 10 µM | 590 compounds, 8% hits;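 active = GFP response vs DMSO above about 150%, limit read from the data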;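 also: median green fluorescence per well over all gated yeast cells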
AGP1 GFP CP2: reconfirmed modulator of AGP1-GFP TOR reporter in yeast; shares compounds with LAP4-GFP MLPCN; S. cerevisiae AGP1-GFP strain, flow cytometry GFP, 3 h; percent response vs DMSO, % at 10 µM; 590 tested, under 10 active; AID 2643;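 active = over 150 percent of DMSO response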;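 also: median GFP channel fluorescence over all cells without mother daughter split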
Yeast autofluor: compound is autofluorescent in yeast s288c cells. shares compounds with LAP4-GFP MLPCN. S. cerevisiae s288c, 520 nm autofluorescence, flow cytometry, 3 h; active compounds read high; zero means same as solvent-only cells. fluorescence change (kMESF span) at 33 µM. 610 tested, under 10 active. AID 2757;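 active = fluorescence span over the dose series, or activity score, above about 33, limit read from the data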
Yeast autofl DR: TOR screen hit shows autofluorescence in yeast s288c; shares compounds with LAP4-GFP MLPCN; S. cerevisiae s288c parental, compound autofluorescence, flow cytometry, 3 h; fluorescence change (span) at 33 µM; 110 tested, under 10 active;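 active = fluorescence change span, or the activity score built from it, above 25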
TORC1 bypass: wildtype yeast growth loss with TORC1 bypass cells unaffected | shares compounds with LAP4-GFP MLPCN | S. cerevisiae BY4741 spot growth rating, 48-72 h; active compounds read low | growth rating (0-3) at 30 µM | 120 tested, under 10 active;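 active = growth rating at most 1 for wild type yeast while the TORC1 bypass strain still grows fully, rated 3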
Numbers stand for hits; - = inactive; . = not tested or not shown; [ ] = dose if it differs, or a comment.

SMILES	VLA-4 inh	MEP2-GFP yeast	CIT2 TOR yeast	AGP1 TOR yeast	LAP4-GFP MLPCN	RPL19A-GFP yeast	LAP4-GFP pick2	MEP2-GFP pick2	RPL19A-GFP pick2	CIT2-GFP pick2	AGP1 GFP CP2	Yeast autofluor	others
Fc1ccc(NC(=S)Nc2ccc3nccnc3c2)cc1	-	-	-	-	171	-	-	-	-	-	-	.
C=CCOc1ccccc1C(=O)/C=C1/C(=O)Nc2ccccc21	-	-	-	-	-	-	.	.	.	.	.	-
N/C(=N\OC(=O)c1cc(Br)ccc1Cl)c1ccccn1	-	-	-	-	207.8	-	.	.	.	.	.	-
CCC(=O)c1cc2c(C)cc(=O)oc2c(C)c1O	-	-	-	-	-	-	.	.	.	.	.	.
COc1ccccc1-c1sc2cc3c(cc2c1-c1ccc(O)cc1)OCO3	-	-	-	-	-	-	.	.	.	.	.	.
CCOC(=O)c1c(N)nc(NC)nc1Nc1cccc(F)c1	.	.	.	.	.	.	.	.	.	.	.	.	TORC1 bypass=-
CC(C)(C)c1ccc2c(c1)C(=O)c1ccccc1C2=O	-	-	-	-	-	-	.	.	.	.	.	.
Cc1ccc(N2CC(NC(=O)N3CCN(C(=O)c4ccco4)CC3)CC2=O)cc1 (stereo not drawn)	-	-	-	-	-	-	.	.	.	.	.	.
O=C(Nc1nc2ccc(F)cc2s1)c1ccccn1	-	-	-	-	178	-	.	.	.	.	.	-
COCCNc1nc(N)c([N+](=O)[O-])c(Nc2cccc(F)c2)n1	.	.	.	.	.	.	.	.	.	.	.	.	Yeast autofl DR=-;TORC1 bypass=-
Nc1cc(Nc2cccc(F)c2)nc(NCc2ccccc2)n1	.	.	.	.	.	.	.	.	.	.	.	.	Yeast autofl DR=-;TORC1 bypass=-
COc1ccc(-n2c(Cc3cc(=O)[nH]c(=O)[nH]3)nnc2SCC(=O)N2CCCC2)cc1	-	-	-	-	-	-	.	.	.	.	.	.
CC(=O)CSc1ncnc2c1cnn2-c1ccccc1	-	182.8	202.7	-	-	-	.	.	.	.	.	-
O=C(Nc1ccsc1C(=O)O)c1cccc(Oc2ccccc2)c1	-	-	-	-	-	-	.	.	.	.	.	.
Cc1ccc(S(=O)(=O)N2CC(C(=O)O)=CC[C@H]2c2ccc(Cl)cc2)cc1	-	-	-	-	159	-	-	-	-	-	-	-
Nc1nc(NCc2ccco2)nc(Nc2cccc(F)c2)c1[N+](=O)[O-]	-	-	-	-	-	-	.	.	.	.	.	.	Yeast autofl DR=-;TORC1 bypass=-
CCC(CO)Oc1cc(NCc2ccccc2Cl)c2ncn(C(C)C)c2c1 (stereo not drawn)	-	-	-	-	-	-	.	.	.	.	.	.
O=C(O)Cn1c(=O)c2c(c3ccccc31)CCC2	-	881	-	-	-	-	-	-	-	-	-	.
Cc1cccc(N=Nc2ccc(O)c3ncccc23)c1	-	-	-	-	165.4[may fluoresce green]	-	200.4	-	-	-	-	-
CC(=O)Nc1nc(COc2ccccc2)cs1	-	-	-	-	-	-	.	.	.	.	.	.
Cc1ccc(NC(=O)COC(=O)COc2cccc3c2OC(C)(C)C3)cc1C	-	212.2[may fluoresce green]	157.5[may fluoresce green]	-	166.7[may fluoresce green]	-	-	-	-	-	-	.
COc1ccc(/C=C/C(=O)C2C(=O)C=C(C)OC2=O)cc1O (stereo not drawn)	-	-	-	-	184.7	-	.	.	.	.	.	-
COc1ccc(-c2cn(Cc3ccc(C(=O)c4ccccc4)cc3)nn2)cc1	-	-	-	-	163.8	-	-	-	-	-	-	.
CCSC1=NSC2=NC(=O)/C(=C\c3coc4ccccc4c3=O)C(=N)N12	-	268	-	-	-	-	309	169	-	161	-	.
CC(=O)n1cc(C(C[N+](=O)[O-])SCCN)c2ccccc21 (stereo not drawn)	-	-	-	-	226.5	-	183.4	164.2	-	-	-	-
SMILES	VLA-4 inh	MEP2-GFP yeast	CIT2 TOR yeast	AGP1 TOR yeast	LAP4-GFP MLPCN	RPL19A-GFP yeast	LAP4-GFP pick2	MEP2-GFP pick2	RPL19A-GFP pick2	CIT2-GFP pick2	AGP1 GFP CP2	Yeast autofluor	others
Cc1c(Br)c(=O)oc2c(Br)c(O)c(O)cc12	-	-	-	-	-	-	-	-	-	-	-	-
CCOC(=O)C1CCN(C(=O)c2cccc(NC3=NC4CS(=O)(=O)CC4S3)c2)CC1 (stereo not drawn)	-	-	-	-	-	-	.	.	.	.	.	.
CC(=O)N1NC(=Nc2ccccc2)SC1(C)C	-	-	-	-	-	-	-	-	-	-	-	.
CCN(CC)C(=O)C1=C(C)NC(=S)NC1c1ccc(C)s1 (stereo not drawn)	-	-	-	-	-	-	.	.	.	.	.	.
O=C(CCc1ccccc1)NNC(=S)NC(=O)c1ccccc1	-	-	-	-	243	-	.	.	.	.	.	-	Yeast autofl DR=-;TORC1 bypass=-
CCOc1ccc2nc(N/C(N)=N/C(=S)Nc3ccc(C)c(C)c3)nc(C)c2c1	-	-	-	-	-	-	.	.	.	.	.	.
CCC(C)Nc1nc(N)c([N+](=O)[O-])c(Nc2cccc(F)c2)n1 (stereo not drawn)	.	.	.	.	.	.	.	.	.	.	.	.	Yeast autofl DR=-;TORC1 bypass=-
CCSc1ccc(-c2nn(-c3ccccc3)cc2/C=C(/C#N)C(=O)NCCCOC)cc1	-	524.9	186.1	-	185.8	-	-	-	-	-	-	.
COc1ccc(NC(=O)NCc2ccccn2)cc1OC	-	-	-	-	-	-	.	.	.	.	.	.
COc1ccc(NC(=O)N(C)C[C@H]2Oc3ccc(NS(=O)(=O)c4cccs4)cc3C(=O)N([C@@H](C)CO)C[C@@H]2C)cc1	-	-	-	-	-	-	.	.	.	.	.	.
COC(=O)c1cc(S(=O)(=O)Nc2nn(C)c3cccc(F)c23)oc1C	-	-	-	-	-	-	.	.	.	.	.	.
